Experimental data reported in PubChem BioAssay AID925 (National Center for Advancing Translational Sciences (NCATS), 2007).
Hit rate of the full screen: of about 65,000 compounds, about 40 (0.06%) were called active. The call rests on the fitted dose curve; in most records, active means well fitted activation curve with a large enough effect; inconclusive means small, poorly fitted or top-dose-only effect; inactive means flat fitted curve, though single readings scatter. Only a selection was taken, and actives are over-represented in it overall.

Assay: qHTS Assay for Modulators of Hemoglobin Beta Chain Splicing; further: 0% is about no effect
Conditions: HBB splicing reporter cell assay, EGFP reporter with mutant IVS2-654 intron; Potency: activation; series mostly up to 46.1 µM
Text: NIH Chemical Genomics Center [NCGC]
NIH Molecular Libraries Screening Centers Network [MLSCN]
PI Name: Dr. Ryszard Kole
Modulation of Alternative Splicing as Therapy
Abnormal splicing is associated with a number of diseases, including cancer and genetic diseases such as cystic fibrosis, muscular dystrophy and beta-thalassemia. Alteration of disease associated splicing patterns provides a promising target for treatment. […] Mutations in the second intron of the beta-globin gene at positions are clinically relevant and cause mis-splicing which results in an out of frame gene product.
EGFP-654 and 705 HeLa Cells as screen system.
HeLa cell lines were stably transfected with a construct in which the EGFP (enhanced green fluorescent protein) cDNA was interrupted by the second intron of the beta-globin gene (IVS2-654). The ISV2 intron contains mutations which cause mis-splicing of EGFP and premature termination of EGFP which results in a nonfluorescent protein product. […] Expression of the transgene was driven by the CMV promoter. We concluded that a low molecular weight compound, which restored correct splicing of intron 2 would also generate functional EGFP protein, resulting in a fluorescent signal. Thus, the HeLa cells that express the EGFP-654 construct can be used for high throughput screening of a chemical library.
NCGC Assay Protocol Summary:
High Throughput Screening. Freshly thawed HeLa EGFP-654 cells were seeded in 5 ul of optimem media (Invitrogen) containing 2 % fetal calf serum (Hyclone) and 1x penicillin/streptomycin (Invitrogen) at a concentration of 500 cells per well in 1536-well plates. Cells were incubated overnight at 37C in 5% CO2. The next day, cells were treated with DMSO, 500 nM antisense ISV2 654 PNA control oligo, or library compound and allowed to grow at 37C in 5% CO2 for 2 days. The PNA oligo blocked the mutation site in the intron and allowed proper (wild type) splicing to occur, resulting in full length EGFP expression and also allowed for optimization of the assay parameters. Plates were read in the Acumen Explorer (TTP Labtech) using 488 nm laser excitation and 500-520 nm emission PMT filter in a 1 x […] capture mode. Fluorescnet Fluorescent objects ranging in size from […] were measured and the total peak GFP intensity for each well was used for data analysis.
Keywords: Thalassemia, beta-thalassemia, beta-globin, EGFP, ISV2 654, ISV2 705, SSO, PNA, antisense, splicing, MLSMR, MLSCN, NIH Roadmap, qHTS, NCGC

activation, inactive:
CC(=O)N1CCC2(CC1)CCN(c1ccncc1)CC2
C[C@H]1O[C@@H](CC(=O)O)Cc2c1c(O)c1c(O)cc(-c3cc(=O)c4c(=O)c5c(c(=O)c=4c3=O)C[C@H](CC(=O)O)O[C@@H]5C)c(O)c1c2O 4.76% [at 9.22 µM, normalised to 500 nM splice-correcting PNA]
O=C(c1csnn1)N1CCC2(CC1)CN(c1ncccn1)C2
c1ccc2c(c1)-c1ccccc1C2N1CC2CCC(CC2)C1 3.26% [at 9.22 µM, normalised to 500 nM splice-correcting PNA]
Cc1ccccc1-c1nc(N(C)Cc2ccco2)c2ccccc2n1
C=CCOC(=O)c1ccccc1C(=O)OCC=C
CCCCC(CC)CN (stereo not drawn)
COCCn1c(=O)c(-c2ccccc2)nc2cnc(N3CCOCC3)nc21
OC(CCl)CCl
CC(=O)/C(C)=N\O
O=c1c(-c2ccc(F)c(F)c2)nc2cncnc2n1-c1ccccc1
O=Cc1c(Cl)cccc1Cl
CCCC[C@@H]1C[C@H]1C(NC(=O)c1ccco1)c1ccc(C(=O)OC)cc1 (stereo partly drawn)
COc1ccc(CNc2ncncc2-c2ccccc2C)c(OC)c1
COc1ccc2[nH]cc(CCNc3ncnc4ccc(-c5ccc(C(=O)N(C)C)cc5)cc34)c2c1
O=C(O)[C@@H]1[C@@H](C(=O)O)[C@]23C[C@@]2(C(=O)O)[C@]2(C(=O)O)CCC3=C3CCCC312 0.251% [at 9.22 µM, normalised to 500 nM splice-correcting PNA]
COC(=O)[C@@]1(Cc2ccc(F)cc2)[C@H]2c3cc(C(=O)N4CCCC4)n(Cc4ccc(OC(F)(F)F)cc4)c3C[C@H]2CN1C(=O)c1ccccc1
O=C(c1cnccn1)N1CCC[C@@]2(CCN(Cc3ccncc3)C2)C1
CCOc1ccc(N=NS(=O)(=O)O)cc1 3.52% [at 9.22 µM, normalised to 500 nM splice-correcting PNA]
CC(C)c1ccc2c([Si](C)(C)C)c3c(nc2c1)-c1cccc(=O)n1C3
COc1cccc([C@H]2Oc3ccc(OC)cc3/C(=N\OCC[C@@H]3C=C[C@H](OC(C)=O)[C@H](COC(C)=O)O3)[C@@H]2O)c1 -1.11% [at 9.22 µM, normalised to 500 nM splice-correcting PNA]
O=c1c(-c2cccs2)nc2cnc(Oc3ccccc3)nc2n1-c1ccccc1
O=C(c1ccncc1)N1CCC2(CCN(Cc3cc(C(F)(F)F)cc(C(F)(F)F)c3)CC2)CC1
C[C@]12C=CC(=O)C=C1CC[C@@H]1[C@@H]2C(=O)C[C@@]2(C)[C@H]1CC[C@]2(O)C(=O)CO
CCCC[C@@H]1C[C@H]1C(NC(=O)c1ccc(-c2ccccc2)cc1)c1ccc(-c2ccccc2)cc1 (stereo partly drawn)
Cc1cc2nc3c(=O)[nH]c(=O)nc-3n(C[C@H](O)[C@H](O)[C@H](O)CO)c2cc1C
CC(C)[C@@H](CC(=O)N[C@@H]1CCNC[C@H]1C(=O)N[C@H](CC(=O)N[C@@H](CCC(=O)O)CC(=O)O)Cc1ccccc1)NC(=O)C[C@H](CO)NC(=O)[C@@H]1CNCC[C@H]1N
O=c1cc(-c2ccccc2)[nH]c2nc(Cl)ccc12
COc1ccccc1CNc1ncnc2ccc(-c3ccc4c(c3)OCO4)cc12
CC(C)(C)c1ccc(OC2C=CC(C#Cc3ccccc3)OC2CO)cc1 (stereo not drawn) -0.074% [at 9.22 µM, normalised to 500 nM splice-correcting PNA]
CN1CCc2[nH]nc(-c3n[nH]c4c3CN(C)CC4)c2C1 1.49% [at 9.22 µM, normalised to 500 nM splice-correcting PNA]
COCCNc1ccnc(-c2cccc(NS(C)(=O)=O)c2)n1
BrC1C(Br)C(Br)C(Br)C(Br)C1Br (stereo not drawn)
Oc1ccc2ccccc2c1C=NCc1c(O)ccc2ccccc12 0.869% [at 9.22 µM, normalised to 500 nM splice-correcting PNA]
COc1ccccc1CNc1nc(-c2c(C)noc2C)nc2ccccc12
C=CC(=O)OCCOCCOCCOCCOC(=O)C=C
O=C1C(c2[nH]c3ccccc3c2O)=Nc2ccccc21
CC(C)[C@@H](OCc1ccccc1)[C@H](C)/C=N\OC[C@@H](C)[C@H](OCc1ccccc1)C(C)C 4.09% [at 9.22 µM, normalised to 500 nM splice-correcting PNA]
CN1CCN(c2ncncc2-c2ccc(C(=O)N(C)C)cc2)CC1
COC(=O)[C@H](C)[C@H]1C[C@]1(C)[C@H](NC(=O)OCc1ccccc1)c1ccccc1
COc1ccc(NC(=O)N2CC3(CCN(C(=O)c4cccn4C)CC3)C2)cc1
CCCC(C(=O)OCCN(CC)CC)(c1ccccc1)c1ccccc1
C[C@]1(C(=O)NCCc2c[nH]c3ccccc23)C=C[C@@H](Cc2ccccc2)N1C(=O)c1ccccc1
OCCN1CCN(CC/C=C2\c3ccccc3Sc3ccc(C(F)(F)F)cc32)CC1
CCNc1ncc2ncc(=O)n(CCc3ccccc3)c2n1
c1ccc(CNc2ncncc2-c2cccnc2)cc1
O=NO
COCCn1c(=O)c(-c2cccs2)nc2cnc(N3CCN(C)CC3)nc21
CCCCCCc1ccc(O)cc1O
Cc1noc(C)c1-c1nccc(N2CCOCC2)n1
C=CC(=C)CCC=C(C)C
C/C=C1\C(=O)C[C@@H]2[C@@H]3CCC4=CC(=O)CC[C@@]4(C)[C@H]3CC[C@@]12C
CC[C@H](c1ccccc1)c1cc(C(C)(C)C)cc(C(C)(C)C)c1O -0.113% [at 9.22 µM, normalised to 500 nM splice-correcting PNA]
